According to PubChem BioAssay (NCATS):
Results filed as inconclusive are left out. Active and inactive are the calls of the source. Calls come from the whole dose curve; as a rule, active = well fitted curve in the direction sought with a large enough effect; inconclusive = small, poorly fitted or top-dose-only effect, or another doubt; inactive = no such curve, though single readings can be large; an effect the other way counts as inactive or inconclusive.

Assays:
[1] = target: Rap guanine nucleotide exchange factor 3 (Homo sapiens) (UniProt O95398); experiment: Confirmatory qHTS for antagonist of cAMP-regulated guanine nucleotide exchange factor 3 (EPAC1) (AID 1645880); conditions: EPAC1 Rap1B-BODIPY-GDP exchange, fluorescence; series mostly up to 115 µM; note: nearly all actives have a fitted effect of over 55% in size; note: potency is the fitted concentration of half-maximal effect
Outline: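 Nucleotide exchange uses 100 nM EPAC1, 250 nM RAP1B-BODIPY-GDP and 50 uM GDP, with compounds in a concentration-titration series. After 5 min at room temperature, fluorescence (480 nm ex/540 nm em) is read every 5 min for 30 min. Data are normalized to control ATA and DMSO.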

[2] = target: Rap guanine nucleotide exchange factor 3 (Homo sapiens) (UniProt O95398); experiment: Confirmatory qHTS for agonist of cAMP-regulated guanine nucleotide exchange factor 3 (EPAC1) (AID 1645881); conditions: EPAC1 Rap1B BODIPY-GDP exchange fluorescence; series mostly up to 154 µM;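 note: EPAC1 catalysed release of BODIPY-GDP from Rap1B seen as fluorescence loss; 100% = effect of cAMP agonist control; nearly all actives have a fitted effect of over 75% in size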
[3] = target: Rap guanine nucleotide exchange factor 4 (Homo sapiens) (UniProt Q8WZA2); experiment: Confirmatory qHTS for agonist of cAMP-regulated guanine nucleotide exchange factor 4 (EPAC2) (AID 1645884); conditions: EPAC2 GEF activity, Rap1B-BODIPY-GDP fluorescence; series mostly up to 154 µM;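 note: nucleotide exchange releases bodipy-GDP from Rap1 and this lowers its fluorescence; % is set by controls: 0 for no effect and ±100 for the full control effect; nearly all actives have a fitted effect of over 65% in size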
[4] = target: Rap guanine nucleotide exchange factor 4 (Homo sapiens) (UniProt Q8WZA2); experiment: Confirmatory qHTS for antagonist of cAMP-regulated guanine nucleotide exchange factor 4 (EPAC2) (AID 1645885); conditions: EPAC2 Rap1B-BODIPY-GDP exchange fluorescence, biochemical; series mostly up to 12.7 µM; note: nearly all actives have a fitted effect of over 25% in size; for activity change, negative = inhibition: % is set by controls: 0 for no effect and ±100 for the full control effect
[5] = target: Rap guanine nucleotide exchange factor 3 (Homo sapiens) (UniProt O95398); experiment: Counterscreen qHTS for antagonist of cAMP-regulated guanine nucleotide exchange factor 3 (EPAC1) (AID 1645888); conditions: Rap1B-BODIPY-GDP nucleotide exchange, fluorescence; series mostly up to 154 µM;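 note: fluorescence loss as bound BODIPY-GDP is released from Rap1B; % of control where 0% means no effect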
Outline: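 Measured: fluorescence of BODIPY-GDP bound to Rap1B, which falls as exchange proceeds. Conditions include 50 uM competing GDP, 5 and 30 min reads, and a later cAMP challenge for antagonist detection.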

Rap guanine nucleotide exchange factor 4 (Homo sapiens), sequence (Q8WZA2 whole entry, looked up): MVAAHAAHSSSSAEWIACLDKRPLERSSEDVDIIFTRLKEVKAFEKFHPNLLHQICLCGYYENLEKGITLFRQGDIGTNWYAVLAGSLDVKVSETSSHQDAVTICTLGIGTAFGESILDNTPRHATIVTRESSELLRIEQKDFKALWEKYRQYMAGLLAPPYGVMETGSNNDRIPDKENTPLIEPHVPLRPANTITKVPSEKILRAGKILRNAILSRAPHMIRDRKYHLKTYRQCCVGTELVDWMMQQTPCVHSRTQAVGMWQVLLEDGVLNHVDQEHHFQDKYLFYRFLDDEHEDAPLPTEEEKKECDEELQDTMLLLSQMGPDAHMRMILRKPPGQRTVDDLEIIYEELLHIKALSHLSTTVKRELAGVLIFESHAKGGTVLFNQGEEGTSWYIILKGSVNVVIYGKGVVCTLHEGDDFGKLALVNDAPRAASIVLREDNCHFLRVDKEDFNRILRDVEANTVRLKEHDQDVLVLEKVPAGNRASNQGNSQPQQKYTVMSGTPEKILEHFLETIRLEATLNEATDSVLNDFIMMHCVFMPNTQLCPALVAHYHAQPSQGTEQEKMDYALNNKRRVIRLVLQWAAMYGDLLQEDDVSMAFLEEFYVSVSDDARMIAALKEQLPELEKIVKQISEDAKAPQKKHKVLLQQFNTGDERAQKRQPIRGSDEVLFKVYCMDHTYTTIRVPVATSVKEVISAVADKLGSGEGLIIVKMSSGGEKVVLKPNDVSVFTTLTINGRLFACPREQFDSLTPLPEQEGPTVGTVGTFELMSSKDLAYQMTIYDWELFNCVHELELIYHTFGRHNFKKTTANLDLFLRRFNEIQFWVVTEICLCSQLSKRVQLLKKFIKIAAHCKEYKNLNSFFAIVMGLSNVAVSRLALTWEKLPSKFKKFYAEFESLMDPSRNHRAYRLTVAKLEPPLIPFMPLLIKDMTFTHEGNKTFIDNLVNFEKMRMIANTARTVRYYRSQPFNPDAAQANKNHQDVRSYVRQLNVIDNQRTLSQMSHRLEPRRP
Rap guanine nucleotide exchange factor 3 (Homo sapiens), sequence (O95398 whole entry, looked up): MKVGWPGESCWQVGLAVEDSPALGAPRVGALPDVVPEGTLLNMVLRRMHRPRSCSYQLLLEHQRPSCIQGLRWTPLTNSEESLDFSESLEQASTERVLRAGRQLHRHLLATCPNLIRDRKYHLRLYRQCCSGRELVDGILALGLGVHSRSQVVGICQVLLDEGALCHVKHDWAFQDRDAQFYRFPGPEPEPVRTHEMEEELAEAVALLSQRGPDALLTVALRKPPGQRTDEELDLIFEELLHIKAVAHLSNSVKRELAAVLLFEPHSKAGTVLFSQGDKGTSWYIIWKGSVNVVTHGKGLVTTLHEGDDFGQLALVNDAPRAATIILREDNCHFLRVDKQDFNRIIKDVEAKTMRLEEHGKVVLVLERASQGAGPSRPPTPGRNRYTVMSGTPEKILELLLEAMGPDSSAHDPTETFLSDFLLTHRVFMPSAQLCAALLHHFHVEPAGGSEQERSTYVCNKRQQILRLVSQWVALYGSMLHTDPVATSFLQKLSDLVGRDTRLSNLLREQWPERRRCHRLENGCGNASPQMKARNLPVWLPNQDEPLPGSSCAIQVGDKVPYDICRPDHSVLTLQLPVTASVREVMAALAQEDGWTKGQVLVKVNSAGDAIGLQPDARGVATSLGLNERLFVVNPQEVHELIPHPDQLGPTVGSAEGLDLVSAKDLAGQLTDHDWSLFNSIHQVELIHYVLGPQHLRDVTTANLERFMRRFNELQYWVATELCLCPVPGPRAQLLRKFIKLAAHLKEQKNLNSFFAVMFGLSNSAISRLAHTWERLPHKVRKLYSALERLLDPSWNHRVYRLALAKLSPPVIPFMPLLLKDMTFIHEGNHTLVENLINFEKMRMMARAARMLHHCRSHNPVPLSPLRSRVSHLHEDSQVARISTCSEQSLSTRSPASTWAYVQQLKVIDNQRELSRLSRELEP

Cc1cc(C)c(NC(=O)Cn2c(=O)n(Cc3ccc(C(=O)NCc4ccco4)cc3)c(=O)c3sccc32)c(C)c1
inactive: Potency [2] | Potency [3] | Potency [4] | Potency [5]
active: Potency [1] 75.7 µM

Cc1ccc(C(=O)Nc2ccccc2Oc2ccccc2)o1
inactive: Potency [1] | Potency [2] | activation [3] 4.96% [at 17.1 µM, percent relative to cAMP agonist control] | Potency [4] | activity change, negative = inhibition [5] 1.6% [at 30.8 µM]

CCOCCCn1c(SCC(=O)Nc2cccc(OC)c2)nc2ccccc2c1=O
inactive: Potency [1] | Potency [2] | Potency [3] | Potency [4] | Potency [5]

COc1ccc(CN2C(=O)CN(S(C)(=O)=O)CC2(C)C(=O)Nc2c(C)cccc2C)cc1OC (stereo not given)
inactive: Potency [1] | Potency [2] | activation [3] 5.79% [at 17.1 µM, percent relative to cAMP agonist control] | Potency [4] | activity change, negative = inhibition [5] -5.99% [at 30.8 µM]

CCCC(=O)O[C@@H]1C[C@@H](C)N(C(=O)c2ccccc2)c2ccc(C)cc21
inactive: Potency [1] | Potency [2] | Potency [3] | Potency [4] | Potency [5]

c1ccc(CN(Cc2ccccc2)c2c3c(nc4ncnn24)CCC3)cc1
inactive: Potency [1] | Potency [2] | Potency [3] | Potency [4] | Potency [5]

O=C1C=C(Nc2cccnc2)c2ccccc2C1=O
inactive: Potency [2] | Potency [3] | outcome [4] inactive [at 12.7 µM] | Potency [5]
active: Potency [1] 67.5 µM

O=S(c1ccc2ccccc2c1)c1cnns1 (stereo not given)
inactive: Potency [1] | Potency [2] | Potency [3] | Potency [4] | Potency [5]

Cc1cccc(Nc2c([N+](=O)[O-])c(=O)oc3ccccc23)c1
inactive: Potency [1] | Potency [2] | Potency [3] | Potency [4] | Potency [5]

COc1ccc(-c2cc(C(F)F)n3ncc(C(=O)N4CCc5ccccc54)c3n2)cc1
inactive: Potency [1] | Potency [2] | Potency [3] | Potency [4] | Potency [5]

COC(=O)c1cc2sccc2n1Cc1c(C)cc(C)cc1C
inactive: Potency [1] | Potency [2] | Potency [3] | Potency [4] | Potency [5]

NC(=O)c1sc(=S)n2c1[nH]c(=O)c1sccc12
active: Potency [1] 16.9 µM
inactive: Potency [2] | Potency [3] | Potency [4] | Potency [5]

Cn1cccc1C(=O)NC(=O)COC(=O)c1cc(S(=O)(=O)N2CCCCC2)ccc1Cl
inactive: Potency [1] | Potency [2] | Potency [3] | Potency [4] | Potency [5]

OC1(c2ccccc2)CC(c2ccccc2)c2ccccc2O1 (stereo not given)
inactive: Potency [1] | Potency [2] | activation [3] 1.28% [at 17.1 µM, percent relative to cAMP agonist control] | Potency [4] | activity change, negative = inhibition [5] -2.96% [at 30.8 µM]

CC1=NN(c2ccccc2)C(=O)C1/C=C1\NC(=S)NC1=O (stereo not given)
active: Potency [1] 67.5 µM
inactive: Potency [2] | Potency [3] | Potency [4] | Potency [5]

Cc1cccc(-n2nc(C)c(C(=O)Nc3cc(C)ccc3C)c2-n2cccc2)c1
inactive: Potency [1] | Potency [2] | Potency [3] | Potency [4] | Potency [5]

O=C(CSc1nnc(-c2cccnc2)n1CCc1ccccc1)NCc1ccccc1
inactive: Potency [1] | Potency [2] | activation [3] 4.59% [at 17.1 µM, percent relative to cAMP agonist control] | Potency [4] | activity change, negative = inhibition [5] -2.95% [at 30.8 µM]

CC[C@H]1C(c2ccc(F)cc2)=NN(c2ccccc2)[C@@H]1CO
inactive: Potency [1] | Potency [2] | activation [3] 4.16% [at 17.1 µM, percent relative to cAMP agonist control] | Potency [4] | activity change, negative = inhibition [5] -6.73% [at 30.8 µM]

COC(=O)c1c(SC)nc2ccccc2c1OCc1ccccc1C
inactive: Potency [1] | Potency [2] | Potency [3] | Potency [4] | Potency [5]

O=C(/C=C/c1ccc(Cl)cc1)Nc1nccs1
inactive: Potency [1] | Potency [2] | activation [3] 2.3% [at 17.1 µM, percent relative to cAMP agonist control] | Potency [4] | activity change, negative = inhibition [5] -6.03% [at 30.8 µM]

COc1cc(C)ccc1S(=O)(=O)N1CCCCCC1
inactive: Potency [1] | Potency [2] | Potency [3] | Potency [4] | Potency [5]

CCCCn1c(N)c(N(CCC(C)C)C(=O)Cc2ccc(S(=O)(=O)N3CCOCC3)s2)c(=O)[nH]c1=O
inactive: Potency [1] | Potency [2] | Potency [3] | Potency [4] | Potency [5]

N#C/C(=C\c1ccc(C(=O)O)cc1)c1nc2sc3c(c2c(=O)[nH]1)CCCC3
inactive: Potency [1] | Potency [2] | activation [3] 10.5% [at 17.1 µM, percent relative to cAMP agonist control] | Potency [4] | activity change, negative = inhibition [5] 7.93% [at 30.8 µM]
